Holding throughout (assay): DAPPL (digital affinity profiling via proximity ligation, sequencing); 10 mM Tris-HCl pH 7.5, 50 mM NaCl, 1 mM DTT, 4% glycerol, room temperature, 30 min; GST-TFs on glutathione beads, 16-mer random dsDNA library, 0.1% formaldehyde crosslink after washing; high values mean tight binding
What all share (details): protein: recombinant; tags: N-terminal GST; dsDNA, one strand shown

In one experiment the target is T1, FLI1 (Homo sapiens, UniProt Q01543 1-452).
T1 sequence: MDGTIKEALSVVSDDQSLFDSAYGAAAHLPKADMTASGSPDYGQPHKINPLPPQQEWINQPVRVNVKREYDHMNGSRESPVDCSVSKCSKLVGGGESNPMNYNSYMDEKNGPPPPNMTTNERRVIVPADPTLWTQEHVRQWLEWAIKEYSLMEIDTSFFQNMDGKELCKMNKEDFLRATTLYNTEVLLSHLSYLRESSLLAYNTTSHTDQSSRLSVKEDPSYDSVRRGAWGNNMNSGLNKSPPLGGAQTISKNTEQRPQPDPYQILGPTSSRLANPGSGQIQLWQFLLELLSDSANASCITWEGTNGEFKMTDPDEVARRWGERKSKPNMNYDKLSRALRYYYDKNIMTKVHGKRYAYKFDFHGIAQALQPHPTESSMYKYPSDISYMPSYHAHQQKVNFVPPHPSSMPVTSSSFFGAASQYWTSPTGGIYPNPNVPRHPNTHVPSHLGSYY
A digest of the protocol:
(§1)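 Pools of DNA-barcoded human transcription factors, expressed in yeast as GST fusions on glutathione beads and combined with a tag-only sample, were incubated with 200 nmole of a 16-mer random double-stranded DNA library. Incubation took 30 min at room temperature in Tris/NaCl/DTT/glycerol buffer and was followed by washing, 0.1% formaldehyde crosslinking, proximity ligation (BsaI/T4 ligase, 1 h, 37 °C), PCR amplification and sequencing on an Illumina NextSeq500. Binding signal is the ratio of a hexamer's read frequency for a factor to its frequency for the tag-only sample.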

The next experiment concerns the target T2, ELK1 (Homo sapiens, UniProt P19419 1-428).
T2 sequence: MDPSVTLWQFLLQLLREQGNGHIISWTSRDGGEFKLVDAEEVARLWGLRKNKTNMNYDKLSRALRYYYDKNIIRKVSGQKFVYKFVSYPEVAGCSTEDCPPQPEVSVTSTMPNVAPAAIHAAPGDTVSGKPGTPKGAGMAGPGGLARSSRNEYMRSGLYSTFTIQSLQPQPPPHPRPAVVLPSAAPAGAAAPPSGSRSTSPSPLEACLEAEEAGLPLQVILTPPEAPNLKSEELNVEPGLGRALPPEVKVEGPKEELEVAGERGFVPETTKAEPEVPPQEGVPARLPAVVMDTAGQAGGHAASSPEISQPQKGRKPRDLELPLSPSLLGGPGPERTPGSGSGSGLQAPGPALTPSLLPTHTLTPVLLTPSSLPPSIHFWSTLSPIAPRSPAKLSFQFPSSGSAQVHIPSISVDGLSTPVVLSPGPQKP
The method, boiled down:
as §1

The target in another experiment is T3, GABPA (Homo sapiens, UniProt Q06546 1-454).
T3 sequence: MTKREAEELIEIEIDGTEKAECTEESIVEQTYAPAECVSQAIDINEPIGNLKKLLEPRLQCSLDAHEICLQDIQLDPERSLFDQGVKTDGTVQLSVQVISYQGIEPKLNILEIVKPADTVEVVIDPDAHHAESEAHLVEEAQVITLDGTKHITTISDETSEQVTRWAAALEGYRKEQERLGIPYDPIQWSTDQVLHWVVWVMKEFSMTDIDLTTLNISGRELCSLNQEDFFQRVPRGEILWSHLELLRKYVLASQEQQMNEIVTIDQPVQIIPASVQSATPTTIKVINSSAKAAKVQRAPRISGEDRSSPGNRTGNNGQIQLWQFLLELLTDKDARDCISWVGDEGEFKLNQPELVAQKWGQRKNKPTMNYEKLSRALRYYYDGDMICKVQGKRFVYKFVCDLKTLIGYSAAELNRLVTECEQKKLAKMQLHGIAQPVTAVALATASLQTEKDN
A digest of the protocol: as §1

The next experiment deals with T4, ERG (Homo sapiens, UniProt P11308 1-479).
T4 sequence: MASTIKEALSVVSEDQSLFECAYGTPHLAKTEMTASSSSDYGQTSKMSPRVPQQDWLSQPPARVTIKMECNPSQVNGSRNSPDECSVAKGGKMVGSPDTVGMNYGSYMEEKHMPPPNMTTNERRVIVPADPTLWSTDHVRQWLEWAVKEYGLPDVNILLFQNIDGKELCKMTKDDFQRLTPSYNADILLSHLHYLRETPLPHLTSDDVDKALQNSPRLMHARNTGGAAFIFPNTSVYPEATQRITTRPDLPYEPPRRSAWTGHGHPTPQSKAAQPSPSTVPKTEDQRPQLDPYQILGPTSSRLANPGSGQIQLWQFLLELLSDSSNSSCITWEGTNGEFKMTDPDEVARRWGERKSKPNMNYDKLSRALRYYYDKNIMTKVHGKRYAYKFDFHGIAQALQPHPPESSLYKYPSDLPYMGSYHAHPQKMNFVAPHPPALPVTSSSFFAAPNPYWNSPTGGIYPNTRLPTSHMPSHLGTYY
The method, boiled down: as §1

The target in the next experiment is ELF1 (Homo sapiens, UniProt P32519 1-619). A digest of the protocol: as §1
A further experiment addresses T5, EHF (Homo sapiens, UniProt Q9NZC4 1-300).
T5 sequence: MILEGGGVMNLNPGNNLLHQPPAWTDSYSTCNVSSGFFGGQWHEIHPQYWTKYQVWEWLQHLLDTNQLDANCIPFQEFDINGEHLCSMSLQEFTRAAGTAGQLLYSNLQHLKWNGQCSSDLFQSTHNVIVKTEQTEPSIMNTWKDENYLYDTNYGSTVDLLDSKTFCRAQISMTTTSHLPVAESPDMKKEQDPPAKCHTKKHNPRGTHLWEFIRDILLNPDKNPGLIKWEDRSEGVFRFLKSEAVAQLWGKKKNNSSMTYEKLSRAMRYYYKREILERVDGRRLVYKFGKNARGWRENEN
A digest of the protocol: as §1

The target in another experiment is SPI1 (Homo sapiens, UniProt P17947 1-270). The method, boiled down: as §1
In another experiment the target is SPIB (Homo sapiens, UniProt Q01892 1-262). The method, boiled down: as §1
A further experiment deals with T6, FEV (Homo sapiens, UniProt Q99581 1-238).
T6 sequence: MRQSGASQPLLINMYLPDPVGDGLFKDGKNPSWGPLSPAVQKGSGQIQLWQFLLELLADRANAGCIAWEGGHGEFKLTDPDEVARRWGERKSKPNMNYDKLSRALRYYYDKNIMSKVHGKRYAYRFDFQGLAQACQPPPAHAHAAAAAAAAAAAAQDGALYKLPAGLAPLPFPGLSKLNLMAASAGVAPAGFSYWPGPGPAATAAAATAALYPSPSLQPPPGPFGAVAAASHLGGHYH
A digest of the protocol:
as §1

In another experiment the target is ETV5 (Homo sapiens, UniProt P41161 1-510). The method, boiled down:
as §1

The target of another experiment is T7, SPIC (Homo sapiens, UniProt Q8N5J4 1-248).
T7 sequence: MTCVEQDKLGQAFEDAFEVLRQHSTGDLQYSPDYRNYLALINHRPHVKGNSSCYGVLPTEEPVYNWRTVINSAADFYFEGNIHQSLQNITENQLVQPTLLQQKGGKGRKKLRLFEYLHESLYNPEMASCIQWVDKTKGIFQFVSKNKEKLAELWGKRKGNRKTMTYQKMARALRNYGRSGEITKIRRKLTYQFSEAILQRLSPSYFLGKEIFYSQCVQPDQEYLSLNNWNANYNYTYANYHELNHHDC
The method, boiled down: as §1

The target in another experiment is ELF4 (Homo sapiens, UniProt Q99607 1-663). A digest of the protocol:
as §1

The target of the next experiment is T8, ERF (Homo sapiens, UniProt P50548 1-548).
T8 sequence: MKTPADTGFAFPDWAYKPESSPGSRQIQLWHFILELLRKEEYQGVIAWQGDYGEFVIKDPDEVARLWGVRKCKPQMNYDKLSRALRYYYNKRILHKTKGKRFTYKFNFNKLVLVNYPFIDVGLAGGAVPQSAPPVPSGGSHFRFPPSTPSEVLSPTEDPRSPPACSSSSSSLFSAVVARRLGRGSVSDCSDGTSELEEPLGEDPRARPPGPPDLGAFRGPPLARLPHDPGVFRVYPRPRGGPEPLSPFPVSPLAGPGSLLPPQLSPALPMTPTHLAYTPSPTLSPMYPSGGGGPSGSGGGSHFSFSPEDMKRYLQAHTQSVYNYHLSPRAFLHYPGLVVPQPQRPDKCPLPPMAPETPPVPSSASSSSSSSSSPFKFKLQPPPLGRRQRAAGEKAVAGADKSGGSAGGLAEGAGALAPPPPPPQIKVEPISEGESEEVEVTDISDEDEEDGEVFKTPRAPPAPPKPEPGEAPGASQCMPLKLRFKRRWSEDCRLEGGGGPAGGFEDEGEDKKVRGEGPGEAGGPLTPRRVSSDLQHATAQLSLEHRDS
A digest of the protocol:
as §1

The target of a further experiment is T9, ETV3L (Homo sapiens, UniProt Q6ZN32 1-361).
T9 sequence: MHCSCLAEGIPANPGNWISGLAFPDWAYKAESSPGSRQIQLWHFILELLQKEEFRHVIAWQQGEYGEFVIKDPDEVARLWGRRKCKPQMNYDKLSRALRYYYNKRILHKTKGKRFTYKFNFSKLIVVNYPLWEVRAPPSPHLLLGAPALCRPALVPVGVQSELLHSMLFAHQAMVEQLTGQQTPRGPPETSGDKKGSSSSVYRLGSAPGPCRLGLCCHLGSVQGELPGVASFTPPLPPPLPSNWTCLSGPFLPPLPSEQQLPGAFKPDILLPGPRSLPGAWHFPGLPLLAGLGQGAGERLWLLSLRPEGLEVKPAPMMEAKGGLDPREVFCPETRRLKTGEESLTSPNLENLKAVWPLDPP
A digest of the protocol:
as §1

The next experiment has as its target T10, ETS2 (Homo sapiens, UniProt P15036 1-469).
T10 sequence: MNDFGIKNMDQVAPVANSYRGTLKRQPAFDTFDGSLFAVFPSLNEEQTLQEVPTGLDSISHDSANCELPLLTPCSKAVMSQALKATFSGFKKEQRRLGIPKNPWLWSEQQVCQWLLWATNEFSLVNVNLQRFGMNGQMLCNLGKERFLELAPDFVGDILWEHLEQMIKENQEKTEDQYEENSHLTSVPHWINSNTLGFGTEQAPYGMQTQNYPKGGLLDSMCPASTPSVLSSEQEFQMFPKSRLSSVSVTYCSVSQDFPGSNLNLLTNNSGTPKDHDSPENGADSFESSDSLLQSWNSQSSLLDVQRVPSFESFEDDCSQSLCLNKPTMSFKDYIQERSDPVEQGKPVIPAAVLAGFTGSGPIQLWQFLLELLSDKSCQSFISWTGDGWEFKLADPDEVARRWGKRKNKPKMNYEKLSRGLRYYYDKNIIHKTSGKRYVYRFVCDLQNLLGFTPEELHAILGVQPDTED
A digest of the protocol: as §1

The next experiment has as its target T11, SPDEF (Homo sapiens, UniProt O95238 1-335).
T11 sequence: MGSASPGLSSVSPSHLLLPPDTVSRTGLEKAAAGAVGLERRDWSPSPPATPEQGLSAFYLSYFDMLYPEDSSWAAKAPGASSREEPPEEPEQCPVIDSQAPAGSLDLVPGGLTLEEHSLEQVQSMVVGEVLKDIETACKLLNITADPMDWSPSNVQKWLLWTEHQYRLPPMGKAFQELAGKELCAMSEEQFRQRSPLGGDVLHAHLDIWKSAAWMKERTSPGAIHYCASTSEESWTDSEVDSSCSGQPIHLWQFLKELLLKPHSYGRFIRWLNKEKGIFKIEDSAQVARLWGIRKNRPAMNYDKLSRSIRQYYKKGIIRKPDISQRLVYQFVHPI
A digest of the protocol:
as §1

Another experiment addresses T12, ELF5 (Homo sapiens, UniProt Q9UKW6-2 1-255).
T12 sequence: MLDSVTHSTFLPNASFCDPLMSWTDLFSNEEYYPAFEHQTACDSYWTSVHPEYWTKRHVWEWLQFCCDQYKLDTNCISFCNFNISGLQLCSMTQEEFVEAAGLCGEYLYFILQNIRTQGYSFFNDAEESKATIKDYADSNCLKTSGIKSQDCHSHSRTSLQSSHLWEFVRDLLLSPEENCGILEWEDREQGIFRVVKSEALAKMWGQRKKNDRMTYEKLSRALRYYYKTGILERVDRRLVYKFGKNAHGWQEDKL
The method, boiled down: as §1

The target in the next experiment is T13, ETV3 (Homo sapiens, UniProt P41162-2 1-143).
T13 sequence: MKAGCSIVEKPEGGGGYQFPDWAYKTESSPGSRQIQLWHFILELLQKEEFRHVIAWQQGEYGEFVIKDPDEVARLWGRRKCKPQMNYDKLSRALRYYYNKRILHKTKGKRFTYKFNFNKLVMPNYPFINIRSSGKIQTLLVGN
A digest of the protocol: as §1

Another experiment has as its target ETV6 (Homo sapiens, UniProt P41212 1-452). A digest of the protocol:
as §1

This note sets out measurements from article PMC7862700, “An all-to-all approach to the identification of sequence-specific readers for epigenetic DNA modifications on cytosine”.

ETV5, sequence (P41161 whole entry): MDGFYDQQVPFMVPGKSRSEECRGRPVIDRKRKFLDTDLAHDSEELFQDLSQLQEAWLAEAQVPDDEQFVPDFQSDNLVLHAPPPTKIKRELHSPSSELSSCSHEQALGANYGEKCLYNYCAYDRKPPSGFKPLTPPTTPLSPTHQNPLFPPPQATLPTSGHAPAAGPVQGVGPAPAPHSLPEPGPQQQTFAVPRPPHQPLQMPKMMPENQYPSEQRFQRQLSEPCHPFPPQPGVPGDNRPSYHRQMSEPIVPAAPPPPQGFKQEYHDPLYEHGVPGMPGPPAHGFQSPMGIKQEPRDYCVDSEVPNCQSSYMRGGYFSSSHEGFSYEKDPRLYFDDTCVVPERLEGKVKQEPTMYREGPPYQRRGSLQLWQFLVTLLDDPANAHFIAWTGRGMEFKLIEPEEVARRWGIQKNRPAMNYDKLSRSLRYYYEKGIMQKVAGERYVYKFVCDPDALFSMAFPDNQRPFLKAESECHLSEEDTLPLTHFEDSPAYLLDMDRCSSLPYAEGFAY
ETV6, sequence (P41212 whole entry): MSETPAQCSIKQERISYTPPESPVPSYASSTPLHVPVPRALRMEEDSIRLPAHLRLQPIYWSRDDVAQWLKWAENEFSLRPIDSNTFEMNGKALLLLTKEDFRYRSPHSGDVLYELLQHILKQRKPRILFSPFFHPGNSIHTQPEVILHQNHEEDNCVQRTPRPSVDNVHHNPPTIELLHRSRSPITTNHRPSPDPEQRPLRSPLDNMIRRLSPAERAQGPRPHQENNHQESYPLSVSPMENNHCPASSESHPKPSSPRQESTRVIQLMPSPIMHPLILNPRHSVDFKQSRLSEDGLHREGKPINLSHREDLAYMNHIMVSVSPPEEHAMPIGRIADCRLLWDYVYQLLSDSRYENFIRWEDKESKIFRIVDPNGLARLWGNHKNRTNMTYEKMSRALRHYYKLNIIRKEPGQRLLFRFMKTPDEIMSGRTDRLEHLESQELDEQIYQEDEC
ELF1, sequence (P32519 whole entry): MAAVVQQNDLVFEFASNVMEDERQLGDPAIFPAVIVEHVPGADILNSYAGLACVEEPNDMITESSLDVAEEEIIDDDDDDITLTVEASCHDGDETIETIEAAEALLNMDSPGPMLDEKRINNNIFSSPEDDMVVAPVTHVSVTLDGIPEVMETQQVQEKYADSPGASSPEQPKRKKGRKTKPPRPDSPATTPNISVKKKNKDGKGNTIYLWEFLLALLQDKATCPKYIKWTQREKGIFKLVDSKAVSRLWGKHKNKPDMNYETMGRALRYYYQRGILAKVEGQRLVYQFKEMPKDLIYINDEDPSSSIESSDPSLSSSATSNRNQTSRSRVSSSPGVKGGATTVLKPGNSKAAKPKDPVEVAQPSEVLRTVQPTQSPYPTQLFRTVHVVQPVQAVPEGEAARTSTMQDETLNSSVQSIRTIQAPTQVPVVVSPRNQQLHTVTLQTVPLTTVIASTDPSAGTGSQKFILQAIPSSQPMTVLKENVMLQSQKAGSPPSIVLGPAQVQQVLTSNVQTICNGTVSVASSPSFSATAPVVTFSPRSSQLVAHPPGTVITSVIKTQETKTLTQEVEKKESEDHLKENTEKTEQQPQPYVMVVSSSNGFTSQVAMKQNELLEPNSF
SPIB, sequence (Q01892 whole entry): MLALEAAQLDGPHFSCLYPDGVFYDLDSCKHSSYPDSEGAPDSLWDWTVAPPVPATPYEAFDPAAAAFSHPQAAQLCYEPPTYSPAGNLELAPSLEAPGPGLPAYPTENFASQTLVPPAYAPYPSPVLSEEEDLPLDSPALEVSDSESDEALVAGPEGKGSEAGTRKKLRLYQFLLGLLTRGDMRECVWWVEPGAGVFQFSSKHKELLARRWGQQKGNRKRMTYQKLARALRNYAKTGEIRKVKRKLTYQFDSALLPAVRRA
ELF4, sequence (Q99607 whole entry): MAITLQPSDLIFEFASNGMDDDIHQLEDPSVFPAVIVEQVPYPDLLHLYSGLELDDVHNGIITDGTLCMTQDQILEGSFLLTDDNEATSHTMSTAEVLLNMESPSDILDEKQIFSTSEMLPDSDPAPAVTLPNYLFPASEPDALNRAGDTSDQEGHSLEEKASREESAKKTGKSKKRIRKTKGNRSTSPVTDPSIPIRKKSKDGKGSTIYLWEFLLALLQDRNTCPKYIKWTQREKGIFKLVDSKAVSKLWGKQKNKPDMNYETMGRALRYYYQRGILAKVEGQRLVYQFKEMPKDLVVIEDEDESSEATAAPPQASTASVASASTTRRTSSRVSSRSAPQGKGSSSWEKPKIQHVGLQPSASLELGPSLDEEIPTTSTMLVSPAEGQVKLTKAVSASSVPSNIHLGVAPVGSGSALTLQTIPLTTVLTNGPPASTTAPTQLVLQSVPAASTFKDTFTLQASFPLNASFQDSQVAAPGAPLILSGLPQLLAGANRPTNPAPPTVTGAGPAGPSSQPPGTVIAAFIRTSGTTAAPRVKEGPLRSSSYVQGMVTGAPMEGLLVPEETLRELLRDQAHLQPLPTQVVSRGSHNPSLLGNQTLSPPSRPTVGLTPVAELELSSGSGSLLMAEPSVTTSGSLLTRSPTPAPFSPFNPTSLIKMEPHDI

Take CATACC: the binding signal was 1.03 fold enrichment (6-mer frequency, TF over GST control) in the experiment with FLI1; 1.06 fold enrichment (6-mer frequency, TF over GST control) with ELK1; 1.11 fold enrichment (6-mer frequency, TF over GST control) with GABPA; 1.03 fold enrichment (6-mer frequency, TF over GST control) with ERG; 1.09 fold enrichment (6-mer frequency, TF over GST control) with ELF1; 1.1 fold enrichment (6-mer frequency, TF over GST control) with EHF. The binding signal is 1.03 fold enrichment (6-mer frequency, TF over GST control) in the experiment with SPI1; 1.04 fold enrichment (6-mer frequency, TF over GST control) in the experiment with SPIB; 1.07 fold enrichment (6-mer frequency, TF over GST control) in the experiment with FEV; 1.04 fold enrichment (6-mer frequency, TF over GST control) with ETV5; 1.03 fold enrichment (6-mer frequency, TF over GST control) in the experiment with SPIC; 1.1 fold enrichment (6-mer frequency, TF over GST control) with ELF4. Further, the binding signal is 1.03 fold enrichment (6-mer frequency, TF over GST control) with ERF; 1.17 fold enrichment (6-mer frequency, TF over GST control) with ETV3L; 1.1 fold enrichment (6-mer frequency, TF over GST control) with ETS2; 1.14 fold enrichment (6-mer frequency, TF over GST control) with SPDEF; 1.04 fold enrichment (6-mer frequency, TF over GST control) with ELF5; 1.06 fold enrichment (6-mer frequency, TF over GST control) with ETV3. The binding signal with ETV6 was 1.01 fold enrichment (6-mer frequency, TF over GST control).
